Assay results taken from the supplement of paper PMC9135407.
Values joined by “and” are separate entries in the source; they are usually repeats but may differ in a detail not shown here. Identical values can stand only once. Counter-ions that a name gives are not always drawn. The campaign covered roughly 5,800 compounds. About 620 (11%) showed activity. The full list was thinned out, with actives kept by preference. Unmarked numbers belong to inactive results.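 Rule for the calls: active = score above a cut-off or among the top three wells of a plate; in these data no inactive exceeds 0.85.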

Test system: primary human hepatic stellate cells (donor 1)
Assay: scaled lipid accumulation score (0 = DMSO-like, 1 = nortriptyline-like); higher = stronger HSC inactivation (lipid re-accumulation), active = hit call of the paper
Conditions: 48 h
[1] = library stock concentration: 10 mM
[2] = library stock concentration: 3.33 mM
[3] = library stock concentration: 1 mM
[4] = library stock concentration: 400 uM
[5] = library stock concentration: 2 mM

N=C(N)N
scaled lipid accumulation score [1]: ≤ 0

N=C(N)N [Guanidine HCl]
scaled lipid accumulation score [2]: ≤ 0 | scaled lipid accumulation score [1]: ≤ -0.001

CCCCC[C@H](O)/C=C/[C@H]1OC(O)C[C@H](O)[C@@H]1CCCCCCC(=O)O (some centres undefined) [Thromboxane B1]
scaled lipid accumulation score [3]: 0.131

C#CCCCCCCCCCCCC(O)CC(O)CO (centres undefined) [Avocadyne]
scaled lipid accumulation score [1]: 0.005

COc1ccccc1N1CCN(CCCCNC(=O)c2ccc(-c3ccc(C(C)=O)cc3)cc2)CC1
scaled lipid accumulation score [1]: 0.934 (active)

Cc1cccc(C(=O)NCN2CCN(c3ccccc3C#N)CC2)c1 [PD 168,077 maleate]
scaled lipid accumulation score [1]: ≤ 0

COc1ccccc1N1CCN(CCCNc2cc(=O)n(C)c(=O)n2C)CC1
scaled lipid accumulation score [1]: ≤ 0

Cc1cccc(C(=O)NCN2CCN(c3ccccc3C#N)CC2)c1
scaled lipid accumulation score [1]: 0.009

COc1ccccc1N1CCN(CCCNc2cc(=O)n(C)c(=O)n2C)CC1 [Urapidil]
scaled lipid accumulation score [1]: ≤ -0.027

COc1ccc2cccc(N3CCN(CCNC(=O)c4ccc(F)cc4)CC3)c2c1
scaled lipid accumulation score [1]: 0.585

COc1ccccc1N1CCN(CCCNc2cc(=O)n(C)c(=O)n2C)CC1 [Urapidil hydrochloride]
scaled lipid accumulation score: ≤ 0 | scaled lipid accumulation score [1]: ≤ 0 and 0.02

COc1ccccc1N1CCN(CCCCNC(=O)c2ccc3ccccc3c2)CC1 [listing 1 of 2 here]
scaled lipid accumulation score: 0.307

Cl.O=C(NCCCCN1CCN(c2cccc(Cl)c2Cl)CC1)c1ccc2c(c1)Cc1ccccc1-2
scaled lipid accumulation score [1]: 0.884 (active)

COc1ccccc1N1CCN(CCCCNC(=O)c2ccc3ccccc3c2)CC1 [listing 2 of 2 here]
scaled lipid accumulation score [1]: 1.01 (active)

COc1ccccc1N1CCN(CCCNc2cc(=O)n(C)c(=O)n2C)CC1 [Urapidil HCl]
scaled lipid accumulation score [2]: ≤ 0 | scaled lipid accumulation score [1]: ≤ 0

COc1ccccc1N1CCN(CCCNc2c(C)c(=O)n(C)c(=O)n2C)CC1 [Urapidil, 5-Methyl-]
scaled lipid accumulation score [1]: ≤ 0

COc1cccc(C(=O)NCCN2CCN(c3ccc(Cl)cc3)CC2)c1
scaled lipid accumulation score [1]: 0.314

Cc1nccnc1N1CCCCC1
scaled lipid accumulation score [1]: ≤ 0

CCCCCC/C=C\CCCC(=O)CC(=O)N[C@H]1CCOC1=O [N-3-oxo-tetradec-7(Z)-enoyl-L-Homoserine lactone]
scaled lipid accumulation score [3]: ≤ 0

Cc1ccc(-c2c(-c3nn(C)c4ncnc(N5CC[C@H](N6CCCCC6)C5)c34)cnn2C)cc1
scaled lipid accumulation score [2]: ≤ 0 | scaled lipid accumulation score [1]: 0.091

CCCCCC(=O)CC[C@H]1[C@H](O)CC(=O)[C@@H]1CCCCCCC(=O)O [13,14-dihydro-15-keto Prostaglandin E1]
scaled lipid accumulation score [3]: ≤ 0

Cc1cc(Nc2nc(N[C@@H](C)c3ccc(F)cc3)c(C#N)cc2F)n[nH]1
scaled lipid accumulation score [4]: ≤ -0.005 | scaled lipid accumulation score [5]: ≤ -0.005 | scaled lipid accumulation score [2]: ≤ 0 | scaled lipid accumulation score [1]: 0.387 and 0.197

O=S(=O)(NO)c1ccccc1 [Piloty's Acid]
scaled lipid accumulation score [3]: ≤ 0

Cn1cnc2cc3c(Nc4cccc(Br)c4)ncnc3cc21
scaled lipid accumulation score [2]: 0.044

CCCCCC=CCC=CCCCCCCCC(=O)OC(CO)CO [2-Linoleoyl Glycerol]
scaled lipid accumulation score [3]: 0.053

C[C@@H]1C[C@H]2O[C@@H]2/C=C\C=C\C(=O)Cc2c(Cl)c(O)cc(O)c2C(=O)O1 [Radicicol]
scaled lipid accumulation score [3]: 0.383

O=C(O)CCC/C=C\C[C@@H]1[C@@H](CCC(=O)CCc2ccccc2)[C@H](O)C[C@@H]1O [15-keto Latanoprost (free acid)]
scaled lipid accumulation score [3]: ≤ 0

CNCc1cn(C2CCN(CCC(C)CC(C)(C)C)CC2)nn1 (centres undefined)
scaled lipid accumulation score [1]: 1.05 (active)

CCCCC(CC)CN1CN(CC(CC)CCCC)CC(C)(N)C1 (centres undefined) [Hexetidine]
scaled lipid accumulation score: ≤ 0 | scaled lipid accumulation score [1]: 0.342

CCCCC(CC)CN1CCC(n2cc(CNC)nn2)CC1 (centres undefined)
scaled lipid accumulation score [1]: 0.988 (active)

CCCCc1ccc(N=CNO)c(C)c1
scaled lipid accumulation score [3]: 0.03

CC(O)(CC(=O)O)CC(=O)O
scaled lipid accumulation score [1]: 0.023

CC1(C)[C@H]2CC[C@@]1(C)C(=O)C2 [1r-camphor]
scaled lipid accumulation score [1]: ≤ 0

O=C(O)[C@H](O)c1ccccc1 [R-(-)-Mandelic Acid]
scaled lipid accumulation score [3]: 0.02

CSC(=N)NCCC[C@H](N)C(=O)O [S-Methyl-L-thiocitrulline acetate]
scaled lipid accumulation score [1]: ≤ -0.02

O=C(Nc1ncc(SCCN2CCCC2)s1)[C@]1(c2ccc(S(=O)(=O)C3CC3)cc2)C[C@@H]1C1CCCCC1
scaled lipid accumulation score [2]: 1.12 (active)

O=C(Nc1ncc(SCCN2CCCC2)s1)[C@]1(c2ccc(S(=O)(=O)C3CC3)cc2)C[C@H]1C1CCCCC1
scaled lipid accumulation score [1]: 0.143

Cn1cccc1/C=C1\C(=O)NC(=O)c2ccccc21
scaled lipid accumulation score [1]: 0.017

O=C(Nc1ccccc1)N[C@@H]1C[C@@H](C(=O)O)Nc2cc(Cl)cc(Cl)c21
scaled lipid accumulation score [1]: ≤ 0

CC(N)(C(=O)O)c1ccc(C(=O)O)cc1 (centres undefined)
scaled lipid accumulation score [1]: 0.151

NC(=O)c1c(NC(=O)C2CC2)sc2c1CCCC2
scaled lipid accumulation score (library stock concentration: 80 uM): ≤ -0.001 | scaled lipid accumulation score [4]: ≤ -0.001 | scaled lipid accumulation score [5]: ≤ -0.001 | scaled lipid accumulation score [1]: 0.118

CCN(CC)C(=O)c1ccc(Nc2nc(OCC3CCCCC3)c3[nH]cnc3n2)cc1 [Cdk2 Inhibitor IV, NU6140]
scaled lipid accumulation score [2]: ≤ 0

CC1OC2(CS1)CN1CCC2CC1 (centres undefined) [Cevimeline hydrochloride]
scaled lipid accumulation score [1]: ≤ 0
